Reference: the supplement of paper PMC6555819

What was measured:
Experiment in all cases: PBM binding z-score (relative to random genomic background probes); higher = stronger binding; sequences stand for … in GC…GCGATTGACAGCGTAGAATGAAGG
[1] = test system: RARb homodimer (NR concentration 270 nM)
Procedure, shortened: (§1)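 Regression normalization was applied to scanned fluorescence from custom Agilent 4×180K protein-binding microarrays. Before scanning, arrays were incubated 1 h with ligand-free nuclear receptor dimers, and binding was detected with antibodies against each partner (one per run). Binding z-scores use the random background probes as reference.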

[2] = test system: RARg:RXRa (NR concentration 270 nM, RXRa partner concentration 90 nM)
Procedure, shortened: as §1

[3] = test system: RARg homodimer (NR concentration 270 nM)
Procedure, shortened: as §1

[4] = test system: RXRa DBDmut IVT, anti-RXR (DBD mutation: RXRa K156A/R161A, NR concentration 90 nM)
Procedure, shortened: as §1

[5] = test system: RXRa homodimer (NR concentration 180 nM)
Procedure, shortened: as §1

[6] = test system: THRa:RXRa (NR concentration 90 nM, RXRa partner concentration 90 nM)
Procedure, shortened: as §1

[7] = test system: THRa homodimer (NR concentration 90 nM)
Procedure, shortened: as §1

[8] = test system: VDR homodimer (NR concentration 270 nM)
Procedure, shortened: as §1

Sequence	PBM binding z-score [1]	PBM binding z-score [2]	PBM binding z-score [3]	PBM binding z-score [4]	PBM binding z-score [5]	PBM binding z-score [6]	PBM binding z-score [7]	PBM binding z-score [8]
CCTTACAGGTCACTGACAGGTTATAGCATTTGGA	3.83	5.94	5.46	2.62	4.91	3.28	0.808	1.41
ACTATTAGTTGACTTAGGGCAACCAATACGACGC	1.15	0.838	0.945	0.699	0.621	1.66	0.216	0.251
TTACCAAGGTGACGGTCGTTGATCCCTCTGTAGA	1.18	0.607	0.608	-0.779	0.836	2.01	0.865	-0.245
CGTCCAATGTCAATGCTAGGTCAGTGAAAGCATT	2.73	3.07	1.98	0.448	0.676	2.23	0.915	0.181
CTTCCAAGGTGAACAAGGTCGTTGATTACTATTC	2.18	1.8	1.62	1.57	1.69	3.41	2.03	2.34
CGAACTAGGTCAAAGACAGTGAATCTCCGCACGC	2.53	3.63	3.88	1.57	2.67	2.39	0.814	0.508
GGAACGAGGGCAGAGTTGATAGCATCTGTCGACG	0.448	0.934	1.12	1.49	0.588	0.324	-0.629	0.314
GCTGCTAGGTCAACTGATGGACAGCTAAAGCTCG	3.12	4.45	5.36	1.28	2.94	2.72	0.89	-0.122
TAGCCTAGGTCATGCGCGCCAGTATAGTGTCGGC	3.06	4.02	4.19	0.635	3.16	3.17	1.27	0.448
ATATGTTGGTTAGCTGGGGTCATTCAGACTAGGC	3.55	3.66	2.3	1.91	4.97	4.21	3.57	5.32
TCTATTAGTTGAAGGGCACCCGACGAGTCCGTTT	1.26	0.402	0.483	1.77	0.846	0.413	0.444	1.93
CCTACTGGGCCAAGGTAATTGATCAGTCAAAGCA	0.0571	-0.354	-0.0827	-0.902	-0.382	0.383	-0.112	-0.51
TCATATAGGTAAAAGGTGCAAGTCGGTGTGGTAA	0.775	0.469	0.207	1.9	1.27	0.295	-0.18	0.772
GGAACGAGGGCATTCGAGTTGAGAGCATGGCGAT	0.91	1.14	1.31	2.99	1.05	3.58	-0.815	2.68
GCTATTAGTTGAAAGGGCACCCGAATGATTCTCG	1.78	1.18	1.03	1.06	1.43	0.64	0.229	0.843
CCTTACGGGTCACTCCAGGTTATACCATCGGAGT	2.89	4.32	4.44	1.3	4.29	4.98	0.681	1.45
CCTTACGGGCCAAGGTTATAGCACGGGTGGTACG	0.655	0.306	0.628	-1.14	0.273	0.713	0.104	0.207
TAGCCTAGGTCATGGGCCAGTATACCACGCGAAC	2.71	4.27	4.78	0.316	3.57	2.93	1.3	0.506
AGGACGAGGGCAATGAGTTGATAGCACGGGTGGC	1.44	1.21	1.88	2.22	0.924	1.08	0.181	3.41
AGAATGACGTTAAGATCAGGGAAACAGAATACAT	-0.348	0.0241	0.396	-0.43	0.183	-0.0731	-0.547	-0.184
TCTATTAGTTGCTTAGGGCAACCGAAACAGCGGA	0.716	0.433	0.547	1.23	0.549	0.996	0.379	0.236
ACTATTAGTTTAGACGAGGGCAACCGATAGGTTG	1.49	0.78	1.15	0.931	0.581	2.5	0.435	1.65
CAAACTAGGTCACGAAAGGTCACAGTCGAATGAC	6.08	7.72	8.69	2.05	7.64	5.11	3.05	2.77
ATATGTAGCTTACATCCGGGTCATTCAGGCTATG	1.78	1.48	1.02	0.735	1.9	2.87	2.3	2.18
AGAATGAAGTTAAGATCAGGGAAACAGAATACAT	-0.296	0.141	0.297	-0.544	0.166	0.135	-0.599	-0.0314
CCTAGCAGGCCAGGGTCATTCAAGCATTTCGCTT	2.54	2.93	1.89	1.62	3.35	2.93	0.719	2.77
CGTCAAAGTTCAAGGTAACATAACAGAAAGCAGC	3.84	5.43	6.33	4.63	4.69	2.92	1.05	2.9
GCTAGCAGGCCATTTGGGTCACTCATTGACGGGC	1.77	0.783	1.14	0.292	0.477	1.69	0.799	0.121
TCTCTTAGTTGATTAGGGCAACCGAAACAGCGGA	0.99	0.874	0.649	1.47	0.82	0.934	0.61	0.608
